Rows were chosen to be rich in hits. Some 2.3% of all compounds tested hit in one or more screens of this group.
PME-1 primary: PME-1 inhibitors via competitive probe labeling, primary screen, biochemical, fluorescence polarization, FP-Rh probe, HTS | Protein phosphatase methylesterase 1 (Homo sapiens), Q9Y570 | recombinant PME-1 | inhibition, % at 5.9 µM | 0.53% of 320,000 active | AID 2130, 2009;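 active means inhibition above the campaign mean of all compounds plus 3 SD, cut at about 26% in these data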;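 further: competitive labeling of PME-1 active site by serine hydrolase directed probe; 0% = PME-1 with DMSO and 100% = wells lacking PME-1 enzyme; inhibitors block probe labeling so polarization falls and inhibition rises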
PAD4 FP inh: human PAD4 inhibitors, primary screen, biochemical, fluorescence polarization, 1536-well format; Protein-arginine deiminase type-4 (Homo sapiens), Q9UM07; inhibition, % at 6.36 µM; 0.41% of 330,000 active; recombinant PAD4, RCA probe fluorescence polarization;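 active means percent inhibition above a cutoff equal to the mean of all tested compounds plus 3 SD, cut at about 15% in these data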;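 further: 0% = PAD4 with RCA probe and DMSO and 100% = probe without PAD4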
Target sequence (Q9UM07 whole entry, looked up): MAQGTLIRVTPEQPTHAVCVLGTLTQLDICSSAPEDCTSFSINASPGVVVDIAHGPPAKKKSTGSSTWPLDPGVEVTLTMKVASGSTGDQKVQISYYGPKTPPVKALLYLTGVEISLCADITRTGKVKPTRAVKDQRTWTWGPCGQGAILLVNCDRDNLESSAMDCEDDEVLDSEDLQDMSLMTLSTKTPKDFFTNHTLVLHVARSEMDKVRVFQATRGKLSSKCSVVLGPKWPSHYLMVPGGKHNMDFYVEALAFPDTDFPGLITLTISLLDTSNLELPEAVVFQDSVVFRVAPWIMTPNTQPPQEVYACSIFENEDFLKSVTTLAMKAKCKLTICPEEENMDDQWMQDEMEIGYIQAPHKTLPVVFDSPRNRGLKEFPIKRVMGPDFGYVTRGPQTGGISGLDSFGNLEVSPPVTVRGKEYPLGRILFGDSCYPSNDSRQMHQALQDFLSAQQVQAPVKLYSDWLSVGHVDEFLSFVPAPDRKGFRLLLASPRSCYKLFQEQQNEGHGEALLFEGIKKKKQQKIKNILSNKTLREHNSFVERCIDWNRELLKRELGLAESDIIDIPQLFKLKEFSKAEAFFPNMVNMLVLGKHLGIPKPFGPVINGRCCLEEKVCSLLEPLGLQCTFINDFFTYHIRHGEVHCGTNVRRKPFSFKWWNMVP
Fam108B counter: mouse Fam108B serine hydrolase inhibitors, primary screen, counter-screen for RBBP9 inhibitor project, biochemical, fluorescence polarization | inhibition, % at 9.51 µM | 0.33% of 300,000 active | recombinant Fam108B, FP-Rh probe fluorescence polarization;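 active means inhibition above the screen mean inhibition plus 3 SD, computed separately per campaign, cut at about 18% in these data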;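 further: inhibitors lower polarization as less probe binds the enzyme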
pPAFAH FP inh: pPAFAH enzyme inhibitors, primary screen, biochemical, fluorescence polarization, human. Platelet-activating factor acetylhydrolase (Homo sapiens), Q13093. recombinant pPAFAH, FP-rhodamine probe fluorescence polarization. inhibition, % at 3.39 µM. 1.5% of 330,000 active;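 active means inhibition above the mean inhibition across the screen plus 3 SD, cut at about 25% in these data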;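 further: inhibitors block binding of the rhodamine activity-based probe so polarization drops; 0% = enzyme with DMSO and 100% = wells lacking pPAFAH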
GSTO1 counter: inhibitors of recombinant GSTO1, primary screen, counter-screen for RBBP9 inhibitor project, biochemical, fluorescence polarization; Glutathione S-transferase omega-1 (Homo sapiens), P78417; activity-based probe fluorescence polarization; inhibition, % at 5.96 µM; 1.1% of 300,000 active; AID 1974, 2009;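 active means inhibition above the campaign mean inhibition plus 3 SD, cut at about 35% in these data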;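 further: 0% = GSTO1-1 with DMSO and 100% = wells lacking GSTO1-1 enzyme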
GSTO1 inh conf: GSTO1 inhibitor hit confirmation, counter-screen for RBBP9 inhibitor project, biochemical, fluorescence polarization, triplicate | shares compounds with GSTO1 counter | recombinant GSTO1, probe fluorescence polarization | inhibition, % at 5.96 µM | 54% of 2,400 active | AID 2176, 2009;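 active means inhibition above the primary screen's cutoff, its mean inhibition plus 3 SD, cut at about 35% in these data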;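 further: loss of polarization as inhibitors block binding of rhodamine sulfonate ester activity probe; 0% = GSTO1 with DMSO and 100% = wells lacking GSTO1 enzyme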
pPAFAH FP conf: pPAFAH (PLA2G7) enzyme inhibitors, confirmation, biochemical, fluorescence polarization, human; shares compounds with pPAFAH FP inh; recombinant pPAFAH, FP-Rh probe fluorescence polarization; inhibition, % at 3.39 µM; 72% of 2,300 active; AID 463230, 2010;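 active means mean inhibition of the triplicate above the hit cutoff set for the earlier primary screen, cut at about 25% in these data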;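 further: 0% = enzyme with DMSO and 100% = wells lacking pPAFAH enzyme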
PAD4 FP conf: human PAD4 inhibitors, confirmation, biochemical, fluorescence polarization; shares compounds with PAD4 FP inh; recombinant PAD4, RCA probe fluorescence polarization; inhibition, % at 6.36 µM; 28% of 1,200 active;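 active means mean inhibition across replicates above the hit cutoff set by the earlier primary screen, cut at about 15% in these data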;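 further: inhibitors block active-site labeling by the probe so polarization falls; 0% = PAD4 with probe and DMSO and 100% = probe without PAD4 enzyme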
* hit, by the source's call; . = no result given; ! = not active in a repeat.

SMILES | PME-1 primary | PAD4 FP inh | Fam108B counter | pPAFAH FP inh | GSTO1 counter | GSTO1 inh conf | PAD4 FP conf | others
COc1ccc(Oc2ccc(C(F)(F)F)cc2NC(=O)c2ccc(F)cc2)cc1 | -5 | -5 | -8 | -15 | -6 | . | .
Cc1ccc(CNc2nc(C)c(C(=O)N(C)C)s2)cc1 | 7 | -4 | 0 | 3 | 4 | . | .
CCC(CO)N=CC1=C(O)CC(c2ccccc2)CC1=O (stereo unspecified) | 0 | -5 | 2 | 4 | -4 | . | .
CC(=O)NC1=C(Nc2ccc(N(C)C)cc2)C(=O)c2ccccc2C1=O | -1 | 17* | 2 | 6 | 46* | 5 | -7
O=C(N/N=C/c1ccc([N+](=O)[O-])o1)c1ccc(NS(=O)(=O)c2cccs2)cc1 | -4 | 0 | 18 | 39* | 55* | 19 | . | pPAFAH FP conf=12
CC(=O)C1=C(C)NC(SCC(=O)c2ccccc2)=C(C#N)C1CC(C)C (stereo unspecified) | 0 | -1 | 0 | 8 | 4 | . | .
CCOc1ccc(S(=O)(=O)Nc2cc(Sc3ncn[nH]3)c3oc(=O)sc3c2)cc1 | 5 | 18* | 6 | 33* | 47* | 17 | 4
C[C@]12CCC(=O)CC1=CCC1C3CC=C(C#N)[C@@]3(C)CC[C@@]12O (stereo partly specified) | -1 | 0 | 5 | 3 | 5 | . | .
COc1ccc2nc3ccccc3nc2c1N | 6 | 25* | 0 | 24 | 60* | 9 | -3
CCOC(=O)c1c(NC(=O)C(C)Sc2nnc(C)c(=O)[nH]2)sc2c1CCCC2 (stereo unspecified) | -8 | -5 | -5 | 15 | -46 | . | .
COC(=O)c1c(NC(=O)COC(=O)CCNS(=O)(=O)c2ccc(NC(C)=O)cc2)sc(C)c1C | 0 | -4 | -3 | 9 | 10 | . | .
O=C(COC(=O)c1ccc(Br)o1)Nc1ccc(N2CCOCC2)cc1 | -3 | 9 | . | 5 | . | . | .
O=[N+]([O-])c1cc([N+](=O)[O-])c2nonc2c1Nc1ccc(O)cc1 | 12 | 55* | -1 | 22 | 65* | 53* | 8
CC(NC(=O)Nc1ccc(O)cc1)(C(F)(F)F)C(F)(F)F | 6 | 64* | 0 | 22 | 44* | 2 | -1
COc1cc(NC(C)CCCN)c2ncccc2c1 (stereo unspecified) | 6 | 35* | 0 | -2 | 47* | 8 | -4
CCOc1ccc(C2OC34CCCCC3C(C#N)(C#N)C2(C#N)C(=N)O4)cc1OC (stereo unspecified) | 21 | 35* | 17 | 42* | 39* | 15 | 18* | pPAFAH FP conf=1
Cc1ccc(NS(=O)(=O)c2c(C)[nH]c(C)c2C(=O)N2CCCC2)cc1Cl | 1 | -2 | -1 | 3 | 3 | . | .
COc1cccc(OC)c1CC1SC(=O)NC1=O (stereo unspecified) | 2 | -1 | 1 | -4 | 3 | . | .
CC(NCC(=O)Nc1ccccc1C(=O)NC1CC1)c1ccc(S(C)(=O)=O)cc1 (stereo unspecified) | 6 | 1 | . | -3 | . | . | .
Cc1cc(S(=O)(=O)Nc2ccc(C(=O)NCc3ccncc3)cc2)ccc1F | 7 | 1 | 1 | 1 | 3 | . | .
CC(=O)N(Cc1c(C)nn(-c2ccccc2)c1Cl)c1ccc(Cl)cc1 | -3 | 4 | -1 | 4 | 6 | . | .
CC(C)(C)[C@H]1COC(=O)[C@@H](Cc2ccc(F)cc2)CC/C=C/C[C@@H](CC(=O)N[C@@H](CO)Cc2ccccc2)C(=O)N1 | . | 1 | . | 12 | . | . | .
O=C(CCCN1C(=O)c2cccc3cccc(c23)C1=O)NCc1cccnc1 | -1 | 1 | -1 | -2 | 4 | . | .
COc1ccc(C(=O)c2c(C(F)(F)F)oc3c2C(=O)c2ccccc2C3=O)cc1 | 12 | 30* | 7 | 9 | 63* | 66* | 22*
O=C(O)Cc1c[nH]c2cccc(O)c12 | -29 | 2 | 11 | 47* | 42* | 23 | . | pPAFAH FP conf=9
SMILES | PME-1 primary | PAD4 FP inh | Fam108B counter | pPAFAH FP inh | GSTO1 counter | GSTO1 inh conf | PAD4 FP conf | others
CN(C)c1ccc(N=Cc2cccn2C)cc1 | 4 | 25* | 6 | 19 | 83* | 3 | -12
O=C(OCc1cc(=O)n2ccsc2n1)c1ccccc1NCCO | . | -7 | . | 74* | . | . | . | pPAFAH FP conf=4
CCC(C)NC(=O)CSc1nnc(-c2ccc(Cl)cc2)n1N (stereo unspecified) | 3 | -3 | 4 | 1 | 20 | . | .
CC(=O)Nc1nnc(-c2ccc3c(c2)CCCC3)o1 | -4 | 2 | -1 | -1 | 1 | . | .
O=C(COC(=O)c1ccc(O)cc1)Nc1ccc(N2CCCCC2)cc1 | 4 | 1 | 5 | 48* | 29 | . | . | pPAFAH FP conf=34*
Cc1c(C(=O)N/N=C/c2ccccn2)nnn1-c1nonc1N | -3 | -3 | 4 | -8 | 6 | . | .
COc1ccc(-c2nc(-c3ccccc3)[nH]c(=O)c2C#N)cc1 | -3 | -5 | 0 | 52* | -9 | . | . | pPAFAH FP conf=0
Cn1c(=O)c2sccc2n(Cc2cccc(Br)c2)c1=O | 0 | -2 | 2 | 3 | 5 | . | .
CN(Cc1cccc(Cl)c1Cl)c1ccc(S(=O)(=O)N2CCCCC2)cc1[N+](=O)[O-] | -7 | -2 | 0 | 2 | 4 | . | .
CNc1c(NS(=O)(=O)c2ccc(C3CCCCC3)cc2)c(=O)oc2ccccc12 | 2 | 2 | -4 | -3 | -4 | . | .
Cc1ccc(C)c(S(=O)(=O)Nc2ccc(O)c(C(=O)O)c2)c1 | 1 | 0 | -1 | 1 | 3 | . | .
NC(Cc1ccc(O)c([N+](=O)[O-])c1)C(=O)O (stereo unspecified) | -3 | 5 | 2 | -11 | -31 | . | .
